# From paper PMC11062922 (Nature Chemical Biology, 2023)
# Read-outs that look alike come from different tables or passages of the source.
# How the values were obtained:
# Parameters in all cases: species or system human, MV4-11 + K-562 + COLO205 + SK-N-BE2 + OVCAR-8
# COX5A = settings: read-out: apparent Kd; compound concentrations: 100 nM and 1000 nM (sheet 'Samples'), CATDS: 5.4646770087593201E-2; n = 1
# CSNK1D = settings: read-out: apparent Kd, compound concentrations: 100 nM and 1000 nM (sheet 'Samples'), n = 1
# CSNK1E = settings: read-out: apparent Kd, compound concentrations: 100 nM and 1000 nM (sheet 'Samples'), n = 1
# DDR1 = settings: read-out: apparent Kd; compound concentrations: 100 nM and 1000 nM (sheet 'Samples'), CATDS: 8.5854125332601505E-2; n = 1
# DDR2 = settings: read-out: apparent Kd; compound concentrations: 100 nM and 1000 nM (sheet 'Samples'), CATDS: 5.1047862039129102E-2; n = 1
# DYRK1A = settings: read-out: apparent Kd, compound concentrations: 100 nM and 1000 nM (sheet 'Samples'), n = 1
# ILK = settings: read-out: apparent Kd; compound concentrations: 100 nM and 1000 nM (sheet 'Samples'), CATDS: 4.86206826406465E-2; n = 1
# JAK2 = settings: read-out: apparent Kd; compound concentrations: 100 nM and 1000 nM (sheet 'Samples'), CATDS: 0.29618992494589602; n = 1
# MAPK10 = settings: read-out: apparent Kd, compound concentrations: 100 nM and 1000 nM (sheet 'Samples'), n = 1
# MAPK14 = settings: read-out: apparent Kd, compound concentrations: 100 nM and 1000 nM (sheet 'Samples'), n = 1
# MAPK8 = settings: read-out: apparent Kd, compound concentrations: 100 nM and 1000 nM (sheet 'Samples'), n = 1
# MAPK9 = settings: read-out: apparent Kd, compound concentrations: 100 nM and 1000 nM (sheet 'Samples'), n = 1
# MAPKAPK2 = settings: read-out: apparent Kd, compound concentrations: 100 nM and 1000 nM (sheet 'Samples'), n = 1
# NLK = settings: read-out: apparent Kd, compound concentrations: 100 nM and 1000 nM (sheet 'Samples'), n = 1
# RIPK2 = settings: read-out: apparent Kd; compound concentrations: 100 nM and 1000 nM (sheet 'Samples'), CATDS: 7.3862527968221903E-2; n = 1
# CSNK1A1 = settings: read-out: apparent Kd; compound concentrations: 100 nM and 1000 nM (sheet 'Samples'), CATDS: 7.6615483507767895E-2; n = 1
# PIP4K2C = settings: read-out: apparent Kd; compound concentrations: 100 nM and 1000 nM (sheet 'Samples'), CATDS: 7.4110853975201799E-2; n = 1
# LATS1 = settings: read-out: apparent Kd; compound concentrations: 100 nM and 1000 nM (sheet 'Samples'), CATDS: 0.13446121771830499; n = 1
# NNT = settings: read-out: apparent Kd; compound concentrations: 100 nM and 1000 nM (sheet 'Samples'), CATDS: 0.14488734368084999; n = 1
# PKN2 = settings: read-out: apparent Kd; compound concentrations: 100 nM and 1000 nM (sheet 'Samples'), CATDS: 0.15546286258013101; n = 1
# RPS6KB1 = settings: read-out: apparent Kd; compound concentrations: 100 nM and 1000 nM (sheet 'Samples'), CATDS: 0.17749177686381501; n = 1
# CLK1 = settings: read-out: apparent Kd; compound concentrations: 100 nM and 1000 nM (sheet 'Samples'), CATDS: 0.13184639507044499; n = 1
# CLK4 = settings: read-out: apparent Kd; compound concentrations: 100 nM and 1000 nM (sheet 'Samples'), CATDS: 0.153440234991533; n = 1
# GAK = settings: read-out: apparent Kd; compound concentrations: 100 nM and 1000 nM (sheet 'Samples'), CATDS: 0.13551111713290001; n = 1
# TTK = settings: read-out: apparent Kd; compound concentrations: 100 nM and 1000 nM (sheet 'Samples'), CATDS: 0.53372982121950996; n = 1
compound,measurement,setting,value
Clc1ccc(-c2nn3ncccc3c2-c2ccnc(Nc3ccc4c(c3)OCCO4)n2)cc1 [GW829116X],potency estimated from few doses,COX5A,1390 nM
same,potency estimated from few doses,CSNK1D; CATDS: 7.5632586412137201E-2,637 nM
same,potency estimated from few doses,CSNK1E; CATDS: 5.2875216757628997E-2,1530 nM
same,potency estimated from few doses,DDR1,495 nM
same,potency estimated from few doses,DDR2,1710 nM
same,potency estimated from few doses,DYRK1A; CATDS: 4.6782776774364397E-2,2320 nM
same,potency estimated from few doses,ILK,2010 nM
same,potency estimated from few doses,JAK2,72.6 nM
same,potency estimated from few doses,MAPK10; CATDS: 6.7537775874855099E-2,815 nM
same,potency estimated from few doses,MAPK14; CATDS: 7.0110586320851001E-2,749 nM
same,potency estimated from few doses,MAPK8; CATDS: 5.7180888411163297E-2,1230 nM
same,potency estimated from few doses,MAPK9; CATDS: 0.15745137005687401,177 nM
same,potency estimated from few doses,MAPKAPK2; CATDS: 6.45632126081358E-2,904 nM
same,potency estimated from few doses,NLK; CATDS: 6.2213467797214997E-2,988 nM
same,potency estimated from few doses,RIPK2,670 nM
CN1CCC(n2cnc(-c3ccc(F)cc3)c2-c2ccnc(NC3CCNCC3)n2)CC1 [SB-229482],potency estimated from few doses,CSNK1A1,1760 nM
same,potency estimated from few doses,CSNK1D; CATDS: 0.231386526780439,127 nM
same,potency estimated from few doses,CSNK1E; CATDS: 0.20184204641009601,159 nM
same,potency estimated from few doses,MAPK10; CATDS: 9.5737343662475993E-2,810 nM
same,potency estimated from few doses,MAPK14; CATDS: 0.239197237832417,121 nM
same,potency estimated from few doses,MAPK9; CATDS: 0.10171878103733301,682 nM
same,potency estimated from few doses,MAPKAPK2; CATDS: 0.108564299414966,573 nM
same,potency estimated from few doses,NLK; CATDS: 8.6878607565958693E-2,1100 nM
same,potency estimated from few doses,PIP4K2C,2040 nM
CCc1nccc2c1nc(-c1nonc1N)n2CC [SB-751148],potency estimated from few doses,CSNK1D; CATDS: 0.159181013373493,1090 nM
same,potency estimated from few doses,CSNK1E; CATDS: 0.120883925571631,1960 nM
same,potency estimated from few doses,DYRK1A; CATDS: 0.124378507371426,1830 nM
same,potency estimated from few doses,LATS1,1530 nM
same,potency estimated from few doses,NNT,1310 nM
same,potency estimated from few doses,PKN2,1140 nM
same,potency estimated from few doses,RPS6KB1,902 nM
CNc1nc(Nc2ccc(C(=O)N3CCOCC3)cc2OC)nc2[nH]cc(Cl)c12 [JH-II-127],potency estimated from few doses,CLK1,1090 nM
same,potency estimated from few doses,CLK4,722 nM
same,potency estimated from few doses,GAK,1000 nM
same,potency estimated from few doses,MAPK8; CATDS: 0.168882234188796,575 nM
same,potency estimated from few doses,MAPK9; CATDS: 0.14872410543912701,781 nM
same,potency estimated from few doses,TTK,76.1 nM
